# Only some compounds are listed: those with a hit (about 2.6% of all), similar ones and a draw of the others.
# Cruzain Triton: blocks cruzain activity in presence of Triton detergent; purified cruzain, Z-FR-AMC fluorescence, 0.01% Triton; 200,000 tested, 0.43% active; P25779; Potency, µM, without a hit: max response, negative = inhibition, usual class: inhibitors; AID 1478;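 note: plate controls were neutral wells for no effect and buffer without enzyme for full effect; nearly all actives have a fitted effect of over 40% in size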
# Target sequence (P25779 123-467 limits assumed): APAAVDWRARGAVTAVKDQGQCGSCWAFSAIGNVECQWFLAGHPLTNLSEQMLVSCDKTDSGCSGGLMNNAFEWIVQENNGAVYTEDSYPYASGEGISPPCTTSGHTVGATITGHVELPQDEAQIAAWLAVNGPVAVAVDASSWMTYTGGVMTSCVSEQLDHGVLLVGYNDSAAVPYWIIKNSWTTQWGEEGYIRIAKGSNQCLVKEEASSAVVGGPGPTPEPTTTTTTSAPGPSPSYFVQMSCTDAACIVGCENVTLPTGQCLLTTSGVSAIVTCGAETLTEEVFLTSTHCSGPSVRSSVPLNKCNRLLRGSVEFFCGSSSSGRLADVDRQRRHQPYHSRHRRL
#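 Steps: dispense cruzain (1.5 nM final) in acetate buffer pH 5.5 with DTT and 0.01% Triton X-100; pin-transfer compounds; incubate 15 min RT; add Z-FR-AMC (2 uM final); read fluorescence every 30 s, using the 60 s intensity change.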
# Cruzain inh noDet: inhibitors of Trypanosoma cruzi cruzain without detergent; P25779; purified cruzain, Z-FR-AMC fluorescence, no detergent; Potency, µM, for inactives: max response, negative = inhibition, actives largely listed as inhibitors; 200,000 tested, 2.3% active; AID 1476;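 note: plate controls were enzyme without inhibitor for no effect and buffer without enzyme for full effect; nearly all actives have a fitted effect of over 40% in size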
#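 Purified cruzain at 1.5 nM, pre-incubated 15 min with compound at room temperature in 100 mM sodium acetate pH 5.5, 5 mM DTT, 0.00005% Triton X-100. Reaction started with 2 uM Z-FR-AMC; AMC fluorescence increase over 60 s gives rate.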
# * hit, by the source's call; ? = inconclusive. Calls come from the whole dose curve; as a rule, active = well fitted curve in the direction sought with a large enough effect; inconclusive = small, poorly fitted or top-dose-only effect, or another doubt; inactive = no such curve, though single readings can be large; an effect the other way counts as inactive or inconclusive. Potency is the fitted concentration of half-maximal effect.
SMILES,Cruzain Triton,Cruzain inh noDet
CCN(CC)c1nc2c(S(=O)(=O)c3cccc(Cl)c3)nnn2c2ccsc12,-4%,-16%
Cc1ccc(-n2ncc(C(=O)N3CCC(c4ccccc4)C3)c2C2CCN(C(=O)OC(C)(C)C)CC2)cc1 (configuration not stated),-2%,?
N#CC1=C2N=C(N)c3c(sc4c3CCCCC4)N2C2=C(C(=O)CCC2)C1c1ccccc1 (configuration not stated),-1%,25µM*
CCOC(=O)CC(NS(=O)(=O)c1ccc2[nH]c3c(c2c1)CCCC3)c1ccccc1Cl (configuration not stated),-13%,-14%
CCCCNc1nc(C)nc2c1nc(-c1ccccc1)n2CC1CCCN1CC (configuration not stated),-11%,-6%
O=C1Nc2c(c(=O)[nH]c(=O)n2-c2ccc(Cl)cc2)C1(NS(=O)(=O)c1ccccc1)C(F)(F)F (configuration not stated),-5%,-8%
CCOC(=O)C1=C(CSc2nc3ccccc3s2)NC(=O)NC1c1cc(C)ccc1C (configuration not stated),2%,32µM*
O=C(Nc1ccc2nn(-c3ccccc3)nc2c1)c1ccc2c(c1)OCCO2,-7%,?
CC(Oc1ccccc1)C(=O)OCc1cc(=O)n2nc(C(C)C)sc2n1 (configuration not stated),0%,4%
O=C(Nc1cc(-c2ccc(F)c(F)c2)no1)c1ccccc1F,-3%,25µM*
Cc1ccc(CNc2nc(N)c([N+](=O)[O-])c(Nc3ccc(F)cc3)n2)cc1,0%,16µM*
CCCC(=O)Nc1nc(C)c(-c2csc(Nc3cc(OC)ccc3OC)n2)s1,-4%,-21%
Cc1ccc(NC(=O)/C(C#N)=C/c2cc(C)n(-c3ccc(N4CCOCC4)c([N+](=O)[O-])c3)c2C)c(C)c1,-1%,?
Cc1cc(C(=O)CSc2nn3c(=O)c(C(C)(C)C)nnc3s2)c(C)n1-c1ccc(F)cc1,2%,13µM*
C=CCNc1nc(-c2sc(NC(=O)CC)nc2C)cs1,-10%,?
Cc1cc(NS(=O)(=O)c2ccc(NC(=O)Cc3cccs3)cc2)no1,0%,2%
O=C(NCc1ccco1)c1sc2ccccc2c1Cl,?,25µM*
O=C(N/N=C/c1ccc(Br)s1)c1cccc([N+](=O)[O-])c1,-14%,20µM*
CC(=O)c1ccc(NC(=O)c2nc(-c3ccccc3)n(-c3ccc(C)cc3)n2)cc1,-5%,8%
CCc1nnc(NC(=O)CSc2nc(-c3ccccc3)cc(-c3ccc(OC)cc3)c2C#N)s1,-3%,13µM*
CN(Cc1ccccc1)S(=O)(=O)c1ccc(OCC(=O)Nc2cccc([N+](=O)[O-])c2)cc1,-3%,-21%
Cc1ccc(NC(=O)COC(=O)c2ccccc2Nc2ccccc2)cc1,-9%,?
CCc1ccc(NC(=O)CSc2nc(C)c(C(=O)Nc3ccc(Cl)cc3)c(-c3ccc(OC)cc3)c2C#N)cc1,-2%,7.9µM*
CCN1/C(=C2\OC(=S)N(C)C2=O)Sc2ccccc21,5%,-8%
CNS(=O)(=O)c1cccc(C(=O)OCc2csc(-c3ccccc3)n2)c1,-7%,-3%
SMILES,Cruzain Triton,Cruzain inh noDet
Cc1ccc2cc(C#N)c(SCC(=O)NCc3ccco3)nc2c1,-6%,?
CCN(CC)S(=O)(=O)c1ccc(Cl)c(NC(=O)COC(=O)c2cc(-c3ccccc3Cl)nc3ccccc23)c1,-4%,10µM*
N#Cc1sc2nc(-c3ccccc3)cc(-c3ccco3)c2c1N,-14%,-15%
CC(=O)Nc1ccc(NC(=O)CCS(=O)(=O)c2ccc3c(c2)CC(=O)N3C)cc1,0%,19%
Cn1nnc(NCc2cc(Br)ccc2OCc2cccs2)n1,-4%,32µM*
Cc1nc(NC(=S)NC(=O)COc2ccc(Cl)cc2)ccc1Br,1%,?
COc1ccccc1CN(Cc1cc2cc(C)ccc2[nH]c1=O)Cc1nnnn1Cc1ccco1,-20%,-8%
Cc1ccc(CCNC(=O)c2ccc3c(c2)N(Cc2cccc(C)c2)C(=O)c2ccccc2S3(=O)=O)cc1,0%,?
Cc1cccn2c(=O)c(/C=C(\C#N)c3nc4ccccc4s3)c(Oc3ccc(Br)cc3)nc12,-8%,-16%
COc1ccc(CCNC(=O)Cc2c(C)c3ccc(O)c(C)c3oc2=O)cc1OC,-10%,-20%
Cc1nn(-c2ccccc2)c(N2CCCC2)c1/C=N/NC(=O)c1cc(-c2ccccc2)nc2ccccc12,-5%,4µM*
Cc1csc(NC(=O)c2cc3c(C)nn(Cc4ccccc4Cl)c3s2)n1,-6%,25µM*
Cc1ccc(-c2nnn(CC(=O)N(CC(=O)NCCC(C)C)c3ccc(F)cc3)n2)cc1,-3%,-3%
COc1ccccc1N1CCN(c2cc(=O)n(-c3ccc(Br)cc3)c(=O)[nH]2)CC1,2%,?
O=C1CCNc2ccc(-c3ccccc3)cc21,-5%,20µM*
O=C(CCCn1c2ccccc2c(=O)c2ccccc21)Nc1cccc(Cl)c1,-4%,-11%
COc1cc2c(cc1OC)-c1cc3nc4ccccc4nc3n1C(C)(C)C2,-3%,?
CCOC(=O)c1ccc(N2CCN(c3cccc(Cl)c3)CC2)c(NC(=O)Nc2ccc(Cl)cc2)c1,1%,4µM*
CCC(=O)OCCCNc1nc(-c2ccc(Cl)cc2)nc2ccccc12,-13%,21%
COc1cc(-c2c(C#N)c(N)nc(SCc3ccncc3)c2C#N)cc(OC)c1OC,-1%,0%
CC1CCc2c(sc3nc(-c4cc5ccccc5oc4=O)nc(Cl)c23)C1 (configuration not stated),4%,-17%
O=C(Nc1ccc2nc(-c3cccs3)[nH]c2c1)c1cccs1,3%,18%
Cc1cc(-c2csc(NC(=O)c3ccc(C#N)cc3)n2)c(C)n1Cc1ccccc1,-1%,10µM*
Cc1cccc2nc(CSc3nc4ccc([N+](=O)[O-])cc4[nH]3)c(Br)n12,-7%,3.2µM*
COc1ccc(/C=C2\SC(=S)N(NC(=O)c3csc4c3CCCC4)C2=O)cc1,2%,7.9µM*
SMILES,Cruzain Triton,Cruzain inh noDet
COC(=O)c1ccc(C(NC(=O)OCc2ccccc2)/C(=C/[C@@H](C)C(=O)Nc2ccc(OC)cc2)c2cccnc2)cc1 (some centres not stated),4%,-4%
CC(C)[C@H](NC(=O)c1ccccc1)C(=O)OCc1nc2scc(-c3ccccc3)c2c(=O)[nH]1,-6%,?
Cc1cccc(CCNC(=O)CCc2c(C)nc3c4c(C)cc(C)nc4nn3c2C)c1,-1%,-15%
CCN1CCC[C@@H](OC(=O)C(c2ccccc2)c2ccccc2)C1,-2%,-16%
CCNc1ncc2nc(-c3cc(F)cc(F)c3)c(=O)n(C)c2n1,0%,?
Cc1ccc(-n2c3c(cc(-c4nc(-c5ccc(Cl)cc5)cs4)c2=O)C(=O)CC(C)(C)C3)cc1,-1%,-16%
O=C(NCc1ccccc1)C(=O)Nc1c2c(nn1-c1ccc(F)cc1)CSC2,-1%,20µM*
O=C(Nc1c(C(=O)Nc2ccc(F)cc2)oc2ccccc12)c1ccccc1F,-4%,-4%
Cc1ccc(S(=O)(=O)NCCc2cn3ccsc3n2)cc1,0%,-4%
CCC(C)c1ccccc1NC(=O)COC(=O)c1ccc(N2CCCC2)c([N+](=O)[O-])c1 (configuration not stated),0%,-3%
O=C(Nc1nc(-c2ccccc2)cs1)c1cccs1,-8%,2%
CCOc1ccc(S(=O)(=O)c2c(C(=O)c3ccccc3)cnc3cc4c(cc23)OCCO4)cc1,-6%,32µM*
O=C(COc1ccc(Cl)cc1)N(Cc1ccccc1)c1nc(-c2ccccc2)cs1,4%,10µM*
COc1ccccc1NC(=O)c1sc(NC(=O)c2ccco2)c(C#N)c1C,-2%,-5%
COc1ccc(C)cc1S(=O)(=O)Nc1ccc(F)cc1,-2%,-3%
COc1ccc(-c2nnc(NC(=O)c3ccc(S(=O)(=O)N4CCc5ccccc5C4)cc3)o2)cc1,-1%,-10%
NS(=O)(=O)c1ccc(N=Nc2cc3ccccc3c(C(=O)O)c2O)cc1,-1%,-8%

# From PubChem BioAssay
